Assay [1] addresses Bile acid receptor (Homo sapiens) (UniProt Q96RI1). Put plainly: OT_FXR_FXRSRC1_1440: Odyssey Thera (OT) 24-hour HEK293T Protein-Complementation Assay for Farnesoid X receptor/SRC-1 Co-activator (AID 2283384). The procedure, abridged:
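Compounds are applied to human kidney HEK293T cells expressing bait and prey fused to reporter protein fragments; after 24 h, reconstituted reporter fluorescence is measured. Activity is fitted as signal gain over DMSO.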

The target of assay [2] is Peroxisome proliferator-activated receptor gamma (Homo sapiens) (UniProt P37231). Put plainly: OT_PPARg_PPARgSRC1_0480: Odyssey Thera (OT) 8-hour Protein-Complementation Assay for Peroxisome Proliferator-activated Receptor Gamma / SRC-1 Co-activator (AID 2283387).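 Note: nuclear to cytoplasmic split Venus YFP fluorescence ratio reporting PPARg SRC-1 interaction.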 The procedure, abridged: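 Protein-fragment complementation in HEK293T: Venus YFP halves (residues 1-158, 159-239, mutated to IFP1/IFP2) fused to PPARg/SRC-1. 8 h exposure; N/C ratio at 488 nm; DMSO negative control.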
Peroxisome proliferator-activated receptor gamma (Homo sapiens), sequence (P37231 whole entry, looked up, the tested form may be a part): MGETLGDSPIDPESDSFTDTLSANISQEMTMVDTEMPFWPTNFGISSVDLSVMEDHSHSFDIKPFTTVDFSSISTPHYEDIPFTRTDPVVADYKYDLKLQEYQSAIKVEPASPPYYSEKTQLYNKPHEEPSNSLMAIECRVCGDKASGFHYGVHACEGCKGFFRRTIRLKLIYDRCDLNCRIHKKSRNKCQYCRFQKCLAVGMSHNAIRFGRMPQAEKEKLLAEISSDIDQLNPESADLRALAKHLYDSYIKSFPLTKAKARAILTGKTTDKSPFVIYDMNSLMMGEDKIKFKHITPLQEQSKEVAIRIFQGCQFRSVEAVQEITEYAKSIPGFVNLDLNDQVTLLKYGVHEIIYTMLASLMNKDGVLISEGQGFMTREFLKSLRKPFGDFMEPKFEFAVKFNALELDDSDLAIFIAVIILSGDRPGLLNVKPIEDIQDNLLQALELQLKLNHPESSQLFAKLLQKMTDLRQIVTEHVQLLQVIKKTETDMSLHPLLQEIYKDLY

For assay [3] the target is unchanged. Put plainly: OT_PPARg_PPARgSRC1_1440: Odyssey Thera (OT) 24-hour Protein-Complementation Assay for Peroxisome Proliferator-activated Receptor Gamma/ SRC-1 Co-activator (AID 2283388).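 Note: nuclear to cytoplasmic ratio of reconstituted Venus YFP fluorescence in fixed imaged cells.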 The procedure, abridged:
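Transient HEK293T, YFP fragments 1-158/159-239 (mutant IFP1/IFP2) fused to PPARg/SRC-1; 24 h dosing; fix 4% formaldehyde, Draq5; Opera imaging 488/635 nm; N/C ratio, gain vs DMSO.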

Assay [4] concerns the target Retinoic acid receptor RXR-alpha (Homo sapiens) (UniProt P19793). Put plainly: OT_NURR1_NURR1RXRa_0480: Odyssey Thera (OT) 8-hour HEK293T Protein Complementation Assay for Nurr1/retinoid X receptor (RXR) (AID 2283385). The procedure, abridged: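 8 h compound exposure, HEK293T; Nurr1/RXRα fragment complementation; fluorescence intensity; positive fitting direction vs DMSO baseline.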

The target is the same in assay [5]. Put plainly: OT_NURR1_NURR1RXRa_1440: Odyssey Thera (OT) 24-hour HEK293T Protein Complementation Assay for Nurr1/retinoid X receptor (RXR) (AID 2283386). The procedure, abridged:
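Interaction of Nurr1 with RXRα brings fused reporter fragments together in human HEK293T cells, restoring a functional reporter. Fluorescence intensity is measured 24 h after chemical treatment, and values are analysed in the positive direction against DMSO.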

Read-out in assay [6]: Fatty acid synthase (Homo sapiens) (UniProt P49327)
Put plainly: LTEA_HepaRG_FASN: Life Technologies and Expression Analysis (LTEA) Assay for Fatty Acid Synthase (FASN) using HepaRG (AID 2283448; active = hit-call score of the fitted dose curve at least 0.9, where 1 is the maximum; inactive = score below 0.9;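 for AC50: differentiated human HepaRG liver cells in serum-free induction medium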). Particulars: mRNA level, 48 h; actives raise or lower the signal. The procedure, abridged:
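FASN expression changes, up or down relative to 0.5% DMSO, were measured by qRT-PCR in human HepaRG cells after 48 h treatment with chemicals at eight concentrations (half-log steps from 100 uM).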

Read-out in assay [7]: Cyclin Dependent Kinase Inhibitor 1A (CDKN1A), CDKN1A (gene 1026)
Put plainly: LTEA_HepaRG_CDKN1A: Life Technologies and Expression Analysis (LTEA) Assay for Cyclin Dependent Kinase Inhibitor 1A (CDKN1A) using HepaRG (AID 2283450; active = hit-call score of the fitted dose curve at least 0.9, where 1 is the maximum; inactive = score below 0.9). The following applies: mRNA level, 48 h; actives raise or lower the signal. The procedure, abridged:
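Cryopreserved HepaRG cells were plated and cultured 48 h, then switched to serum-free induction medium. Chemicals (eight half-log concentrations, top 100 uM, 0.5% DMSO) were applied for 48 h. Lysates underwent qRT-PCR for CDKN1A with housekeeping normalization.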

Read-out in assay [8]: Cyclin D1 (CCND1), CCND1 (gene 595)
Put plainly: LTEA_HepaRG_CCND1: Life Technologies and Expression Analysis (LTEA) Assay for Cyclin D1 (CCND1) using HepaRG (AID 2283451; active = hit-call score of the fitted dose curve at least 0.9, where 1 is the maximum; inactive = score below 0.9;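 for AC50: differentiated human HepaRG liver cells in serum-free induction medium; TaqMan qRT-PCR transcript level normalised to ACTB GAPDH and POLR2A housekeeping genes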). The following applies: mRNA level, 48 h; actives raise or lower the signal. The procedure, abridged: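 Human liver HepaRG line; 48 h dosing, 8 conc. ≤100 uM, 0.5% DMSO; TaqMan qRT-PCR mRNA, 3 housekeeping genes; bidirectional curve fit vs DMSO.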

Read-out in assay [9]: catalase (CAT), CAT (gene 847)
Put plainly: LTEA_HepaRG_CAT: Life Technologies and Expression Analysis (LTEA) Assay for catalase (CAT) using HepaRG (AID 2283452; active = hit-call score of the fitted dose curve at least 0.9, where 1 is the maximum; inactive = score below 0.9;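 for AC50: TaqMan qRT-PCR signal normalized to ACTB GAPDH and POLR2A housekeeping genes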). Particulars: mRNA level, 48 h; actives raise or lower the signal. The procedure, abridged:
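Expression of CAT was quantified by TaqMan qRT-PCR with ACTB/GAPDH/POLR2A normalization after 48 h chemical exposure of HepaRG. Eight-point half-log series, top 100 uM, in 0.5% DMSO; gain or loss fitted against vehicle.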

Read-out in assay [10]: flavin-containing dimethylaniline monooxygenases 3 (FMO3), FMO3 (gene 2328)
Put plainly: LTEA_HepaRG_FMO3: Life Technologies and Expression Analysis (LTEA) Assay for flavin-containing dimethylaniline monooxygenases 3 (FMO3) using HepaRG (AID 2283453; active = hit-call score of the fitted dose curve at least 0.9, where 1 is the maximum; inactive = score below 0.9;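 for AC50: differentiated human HepaRG liver cells in serum-free induction medium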). Particulars: mRNA level, 48 h; actives raise or lower the signal. The procedure, abridged:
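Differentiated HepaRG cells in serum-free induction medium, exposed 48 h in duplicate to 8 half-log concentrations up to 100 uM in 0.5% DMSO. FMO3 mRNA by qRT-PCR, normalized to ACTB, GAPDH, POLR2A; bidirectional fit vs DMSO.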

Read-out in assay [11]: Cytochrome P450 (CYP1A1), CYP1A1 (gene 1543)
Put plainly: LTEA_HepaRG_CYP1A1: Life Technologies and Expression Analysis (LTEA) Assay for Cytochrome P450 (CYP1A1) using HepaRG (AID 2283454; active = hit-call score of the fitted dose curve at least 0.9, where 1 is the maximum; inactive = score below 0.9). Particulars: mRNA level, 48 h; actives raise or lower the signal. The procedure, abridged:
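Induction of CYP1A1 mRNA in a human hepatic cell line was measured 48 h after dosing, with 1 mM phenobarbital as induction positive control and 0.5% DMSO vehicle as baseline for bidirectional curve fitting.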

The nature of assay [12]: CEETOX_H295R_11DCORT: CeeTox H295R High-throughput Steroidogenesis Assay for 11-Deoxycortisol (11DCORT) (AID 2283432; active = hit-call score of the fitted dose curve at least 0.9, where 1 is the maximum; inactive = score below 0.9;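 for AC50: human adrenal H295R cells prestimulated with 10 µM forskolin for 48 h; 11-deoxycortisol secreted into the medium measured by LC-MS/MS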). Particulars: actives raise or lower the signal. The procedure, abridged:
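Adrenal carcinoma line H295R, run per OECD 456 with minor changes, was forskolin-stimulated (10 uM, 48 h) before a 48 h chemical exposure at 0.1% DMSO. Secreted 11-deoxycortisol was quantified by HPLC-MS/MS.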

A short description of assay [13]: CEETOX_H295R_OHPROG: CeeTox H295R High-throughput Steroidogenesis Assay for OH-Progesterone (OHPROG) (AID 2283435; active = hit-call score of the fitted dose curve at least 0.9, where 1 is the maximum; inactive = score below 0.9). Particulars: actives raise or lower the signal. The procedure, abridged: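 H295R, 10 uM forskolin prestim 48 h; cmpd in 0.1% DMSO 48 h; medium MTBE-extracted, HPLC-MS/MS for OH-progesterone; 7-pt std curve; bidirectional fit vs DMSO; MTT viability, chemicals diluted until viability >/=70%.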

Assay [14] in a line: CEETOX_H295R_CORTIC: CeeTox H295R High-throughput Steroidogenesis Assay for Corticosterone (CORTIC) (AID 2283437; active = hit-call score of the fitted dose curve at least 0.9, where 1 is the maximum; inactive = score below 0.9;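 note: corticosterone secreted into medium quantified by mass spectrometry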). Particulars: actives raise or lower the signal. The procedure, abridged:
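Corticosterone secreted into medium is measured by reverse-phase HPLC with tandem MS following liquid-liquid extraction. Cells are forskolin-stimulated (10 uM, 48 h) before 48 h test exposure; activity fitted in both directions against DMSO.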

The nature of assay [15]: CEETOX_H295R_CORTISOL: CeeTox H295R High-throughput Steroidogenesis Assay for Cortisol (AID 2283438; active = hit-call score of the fitted dose curve at least 0.9, where 1 is the maximum; inactive = score below 0.9;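 note: cortisol secreted into medium quantified by LC-MS/MS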). Particulars: actives raise or lower the signal. The procedure, abridged: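 Forskolin 10 uM 48 h prestim → test cmpd in DMSO (0.1% final) 48 h → medium MTBE-extracted → LC-MS/MS cortisol vs 7-pt std curve. Gain/loss of signal fitted vs DMSO. MTT viability in same wells.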

Assay [16] in a line: CEETOX_H295R_DOC: CeeTox H295R High-throughput Steroidogenesis Assay for DOC (AID 2283439; active = hit-call score of the fitted dose curve at least 0.9, where 1 is the maximum; inactive = score below 0.9). The following applies: actives raise or lower the signal. The procedure, abridged: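 Readout: 11-deoxycorticosterone in culture medium by reverse-phase C18 HPLC with ESI+ tandem MS after MTBE extraction. Cells: H295R, forskolin-primed (10 uM, 48 h), chemical-treated 48 h; DMSO 0.1% final. Activity fitted bidirectionally versus DMSO.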

A short description of assay [17]: CEETOX_H295R_PROG: CeeTox H295R High-throughput Steroidogenesis Assay for Progesterone (PROG) (AID 2283442; active = hit-call score of the fitted dose curve at least 0.9, where 1 is the maximum; inactive = score below 0.9). Particulars: actives raise or lower the signal. The procedure, abridged:
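Adrenal H295R line, forskolin-stimulated (10 uM, 48 h) before dosing. 48 h exposure, 0.1% DMSO vehicle. Secreted progesterone by reverse-phase HPLC with ESI+ MS/MS quantification; DMSO-normalised bidirectional curve fit.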

Eleven compounds from PubChem BioAssay (EPA / NIEHS) can be followed below.

Molecules are shown by their SMILES. Several values for one entry are separate records, joined by “and”; a condition that tells them apart may be missing. Equal values may be shown once. Results filed as inconclusive are left out. The source holds several records for some structures; these can differ, active in one and inactive in another. Activity calls are given as the source filed them. Rule for the calls, unless noted: active = hit-call score of the fitted dose curve at least 0.9, where 1 is the maximum; inconclusive = response in the unintended direction; inactive = score below 0.9.

Bile acid receptor (Homo sapiens), sequence (Q96RI1 whole entry, looked up, the tested form may be a part): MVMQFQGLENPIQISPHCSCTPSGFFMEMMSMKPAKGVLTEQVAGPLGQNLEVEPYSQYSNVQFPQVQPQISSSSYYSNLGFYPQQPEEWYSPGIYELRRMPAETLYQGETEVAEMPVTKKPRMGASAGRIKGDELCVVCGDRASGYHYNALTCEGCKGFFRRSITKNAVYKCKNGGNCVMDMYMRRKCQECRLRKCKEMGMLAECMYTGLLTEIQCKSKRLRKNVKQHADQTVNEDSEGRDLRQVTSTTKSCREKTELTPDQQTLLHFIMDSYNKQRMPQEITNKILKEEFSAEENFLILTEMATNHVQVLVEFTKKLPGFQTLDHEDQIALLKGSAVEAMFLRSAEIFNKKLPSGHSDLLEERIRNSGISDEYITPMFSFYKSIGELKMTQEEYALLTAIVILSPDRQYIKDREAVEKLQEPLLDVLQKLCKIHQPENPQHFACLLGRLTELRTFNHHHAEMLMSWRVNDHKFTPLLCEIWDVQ
Retinoic acid receptor RXR-alpha (Homo sapiens), sequence (P19793 whole entry, looked up, the tested form may be a part): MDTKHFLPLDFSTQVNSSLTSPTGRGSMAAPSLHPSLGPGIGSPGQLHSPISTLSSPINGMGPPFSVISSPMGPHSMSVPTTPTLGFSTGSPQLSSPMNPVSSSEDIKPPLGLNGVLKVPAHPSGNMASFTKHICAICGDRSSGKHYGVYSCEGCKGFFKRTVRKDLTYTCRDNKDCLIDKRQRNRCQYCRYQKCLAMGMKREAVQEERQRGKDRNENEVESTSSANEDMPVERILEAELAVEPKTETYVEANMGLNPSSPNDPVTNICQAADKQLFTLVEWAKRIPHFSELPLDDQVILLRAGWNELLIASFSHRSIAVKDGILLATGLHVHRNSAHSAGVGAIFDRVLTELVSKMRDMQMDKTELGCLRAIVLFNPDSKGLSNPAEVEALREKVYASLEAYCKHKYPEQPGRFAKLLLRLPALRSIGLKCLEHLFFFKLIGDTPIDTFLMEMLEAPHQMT
Fatty acid synthase (Homo sapiens), sequence (P49327 whole entry, looked up): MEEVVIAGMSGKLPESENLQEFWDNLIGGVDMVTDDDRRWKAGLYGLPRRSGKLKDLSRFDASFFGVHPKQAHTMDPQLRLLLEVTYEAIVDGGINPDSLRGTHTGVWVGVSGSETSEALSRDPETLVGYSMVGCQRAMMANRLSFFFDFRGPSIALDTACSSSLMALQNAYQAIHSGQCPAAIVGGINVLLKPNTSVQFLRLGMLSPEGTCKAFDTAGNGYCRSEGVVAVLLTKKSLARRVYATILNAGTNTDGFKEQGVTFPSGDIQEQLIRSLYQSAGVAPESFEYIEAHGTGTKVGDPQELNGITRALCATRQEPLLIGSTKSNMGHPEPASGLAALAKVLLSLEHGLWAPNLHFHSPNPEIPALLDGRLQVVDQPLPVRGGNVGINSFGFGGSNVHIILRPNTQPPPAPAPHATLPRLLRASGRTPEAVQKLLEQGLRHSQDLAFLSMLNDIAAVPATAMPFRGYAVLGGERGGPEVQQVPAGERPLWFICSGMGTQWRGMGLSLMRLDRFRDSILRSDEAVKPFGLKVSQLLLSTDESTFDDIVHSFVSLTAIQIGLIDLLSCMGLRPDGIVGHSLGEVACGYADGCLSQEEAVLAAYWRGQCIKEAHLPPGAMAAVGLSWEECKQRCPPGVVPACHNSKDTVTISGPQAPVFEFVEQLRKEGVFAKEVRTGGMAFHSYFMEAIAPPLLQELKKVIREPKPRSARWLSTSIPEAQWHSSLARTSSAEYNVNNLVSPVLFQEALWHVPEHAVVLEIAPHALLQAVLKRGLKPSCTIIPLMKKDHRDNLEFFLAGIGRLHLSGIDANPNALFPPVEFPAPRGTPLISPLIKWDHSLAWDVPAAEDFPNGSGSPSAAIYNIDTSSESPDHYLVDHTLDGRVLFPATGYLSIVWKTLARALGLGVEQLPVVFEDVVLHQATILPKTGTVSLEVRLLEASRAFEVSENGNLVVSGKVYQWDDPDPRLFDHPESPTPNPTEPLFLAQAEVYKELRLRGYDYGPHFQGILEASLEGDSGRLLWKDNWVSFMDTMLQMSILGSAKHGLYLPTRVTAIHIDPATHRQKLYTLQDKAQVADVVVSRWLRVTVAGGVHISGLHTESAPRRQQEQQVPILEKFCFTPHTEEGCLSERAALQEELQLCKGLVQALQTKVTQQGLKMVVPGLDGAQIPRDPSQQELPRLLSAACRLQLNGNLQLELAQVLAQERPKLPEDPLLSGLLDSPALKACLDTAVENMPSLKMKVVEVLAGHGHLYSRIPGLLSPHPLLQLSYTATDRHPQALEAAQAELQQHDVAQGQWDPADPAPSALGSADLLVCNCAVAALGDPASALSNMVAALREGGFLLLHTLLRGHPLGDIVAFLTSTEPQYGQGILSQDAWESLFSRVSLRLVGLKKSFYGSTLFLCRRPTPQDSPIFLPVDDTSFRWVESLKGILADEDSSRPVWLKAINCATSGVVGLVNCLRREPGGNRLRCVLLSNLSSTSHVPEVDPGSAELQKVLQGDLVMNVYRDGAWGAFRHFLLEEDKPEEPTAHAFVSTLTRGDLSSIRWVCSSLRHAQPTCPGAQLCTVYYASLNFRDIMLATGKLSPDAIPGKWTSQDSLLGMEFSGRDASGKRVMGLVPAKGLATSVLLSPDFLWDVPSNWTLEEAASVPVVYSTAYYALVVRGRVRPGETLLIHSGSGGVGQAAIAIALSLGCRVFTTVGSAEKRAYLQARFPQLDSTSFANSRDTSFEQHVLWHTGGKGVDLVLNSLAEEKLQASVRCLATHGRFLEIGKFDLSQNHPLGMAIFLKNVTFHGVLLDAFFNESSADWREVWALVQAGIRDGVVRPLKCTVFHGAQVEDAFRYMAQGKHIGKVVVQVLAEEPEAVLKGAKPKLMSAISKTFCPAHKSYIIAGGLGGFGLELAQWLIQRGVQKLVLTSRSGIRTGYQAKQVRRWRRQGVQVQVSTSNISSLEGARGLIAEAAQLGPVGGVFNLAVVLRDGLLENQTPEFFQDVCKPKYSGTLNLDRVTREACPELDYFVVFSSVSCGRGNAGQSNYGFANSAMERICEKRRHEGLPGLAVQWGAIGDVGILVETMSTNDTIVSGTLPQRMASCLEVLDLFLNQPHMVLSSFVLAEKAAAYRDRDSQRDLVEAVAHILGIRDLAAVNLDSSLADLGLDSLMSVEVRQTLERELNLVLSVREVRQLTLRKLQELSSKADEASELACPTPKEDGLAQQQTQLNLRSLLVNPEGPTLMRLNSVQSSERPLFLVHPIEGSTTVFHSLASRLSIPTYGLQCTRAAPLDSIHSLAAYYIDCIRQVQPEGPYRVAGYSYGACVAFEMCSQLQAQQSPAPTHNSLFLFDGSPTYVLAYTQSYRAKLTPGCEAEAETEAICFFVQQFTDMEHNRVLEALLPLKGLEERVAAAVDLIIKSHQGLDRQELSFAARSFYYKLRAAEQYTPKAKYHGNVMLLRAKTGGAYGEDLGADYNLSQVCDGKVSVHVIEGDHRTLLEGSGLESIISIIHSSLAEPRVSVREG

Take `CCCCCCCCCCCCOC(=O)c1cc(O)c(O)c(O)c1`: the result in assay [1], in [2] and in assay [3] was inactive.
On to `CN(Cc1cnc2nc(N)nc(N)c2n1)c1ccc(C(=O)N[C@@H](CCC(=O)O)C(=O)O)cc1`, for which the call in [1], in assay [4], in assay [5], in [2], in assay [3] and in assay [7] was inactive. Moreover, the result in [8], in [9], in [10] and in assay [11] was inactive. Also, the half-maximal activity concentration (AC50) (in general, the midpoint of the concentration-response curve, whichever way the signal moves) in assay [6] was 3.33 µM (active).
Turning to `O=C(O)c1cccc(C(=O)O)n1`, the call in [4], in [5], in assay [2] and in [3] was inactive.
In the case of `CCC(C)c1ccccc1O` (stereo not given), the call in assay [4], in assay [5], in assay [2], in assay [3], in assay [6] and in assay [7] was inactive. Also, the compound was classed as inactive in assay [8], in assay [9] and in [10]. In addition, the AC50 in [11] was 50 µM (active).
Consider `C[C@]12CC[C@@H]3c4ccc(O)cc4CC[C@H]3[C@@H]1C[C@@H](O)[C@@H]2O`, for which the outcome in assay [4], in [5], in assay [2], in [3], in [12] and in assay [13] was inactive. The compound was classed as inactive in assay [14], in [15] and in assay [17]. Besides, the AC50 in assay [16] was 25.8 µM (active).
For `Cc1cc(C(C)(C)C)c(O)c(C(C)(C)C)c1`, the results for the AC50 in assay [1], in assay [4] and in assay [5] were 11.4 µM (active), 74.6 µM (active) and 77.3 µM (active), respectively. The compound was classed as inactive in [2] and in assay [3].
Turning to `Cc1[nH]nc2c1N=C(c1ccccc1Cl)c1cc([N+](=O)[O-])ccc1N2`, the AC50 in [1] was 0.279 µM (active); in [6], 7.35 µM (active); in assay [8], 1.22 µM (active); in assay [9] it was 16.1 µM (active); in assay [10], 9.1 µM (active); in [11], 81.8 µM (active). Further, in assay [7], the compound was classed as inactive.
Take `CCCCCCCCCCCC(=O)O`: the result in [4], in assay [5], in assay [2] and in assay [3] was inactive.
As to `CCCCCCCCCCCC`, in [4], the AC50 was 39.2 µM (active). For the same compound, the result in [5], in assay [2] and in [3] was inactive.
In the case of `CCCCc1oc2ccccc2c1C(=O)c1cc(I)c(OCCN(CC)CC)c(I)c1`, the concentration at half-maximal activity (AC50) was 8.87 µM (active) in assay [1]; 8.75 µM (active) in [4]; 8.94 µM (active) and 8.82 µM (active) in assay [5]; 9.27 µM (active) in assay [6]; 68.3 µM (active) in assay [7]; 37.8 µM (active) in assay [9]. Further, in assay [10], the AC50 is 48.6 µM (active). Further, the compound was classed as inactive in [4], in [2], in assay [3] and in assay [8].
As to `CCCCCC(C)OC(=O)COc1ccc(Cl)c2cccnc12` (stereo not given), the AC50 was 22.7 µM (active) in assay [1], 15 µM (active) in assay [4], 18.7 µM (active) in [12] and 34.9 µM (active) in assay [15]. Further, the call in [5], in [2], in assay [3], in [13], in assay [14] and in assay [16] was inactive. The call in assay [17] was inactive.
